# Results filed as inconclusive are left out. Activity calls are given as the source filed them. Rule for the calls, unless noted: active = hit-call score of the fitted dose curve at least 0.9, where 1 is the maximum; inconclusive = response in the unintended direction; inactive = score below 0.9.
# Assays:
# [1] = tested on: DIO1 (gene 1733); assay: CCTE_GLTED_hDIO1: CCTE's human Deiodinase 1 (DIO1) Inhibition Assay, Great Lakes Toxicology and Ecology Division (GLTED) Lab (AID 2283987);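 note: isolated human DIO1 enzyme in a cell-free setup rather than cells; enzyme activity read as free iodide liberated from substrate via Sandell-Kolthoff colorimetry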
# Summary of the method: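 Cell-free hDIO1 assay, triplicate plates. Absorbance of the Sandell-Kolthoff reaction reports enzyme-liberated iodide; iodinated chemicals or nitrite, iron and thiocyanate may interfere.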
# [2] = CCTE_Harrill_HTTr_Viability_MCF7: CCTE's 6-hour Cell Viability Assessment for the High-Throughput Transcriptomics (HTTr) Platform, in MCF-7 cells cultured in DMEM + 10% fetal bovine serum, Harrill Lab (AID 2284010; active = hit-call score of the fitted dose curve at least 0.9, where 1 is the maximum; inactive = score below 0.9)
# Summary of the method: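 Eight-point concentration series, six-hour exposure. Propidium iodide exclusion imaged to assess membrane integrity as a cytotoxicity readout; bidirectional fitting was done with DMSO as negative control and activity baseline.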
# [3] = CCTE_Harrill_HTTr_Apoptosis_MCF7: CCTE's 6-hour Apoptosis Assessment for the High-Throughput Transcriptomics (HTTr) Platform, in MCF-7 cells cultured in DMEM + 10% fetal bovine serum, Harrill Lab (AID 2284011; active = hit-call score of the fitted dose curve at least 0.9, where 1 is the maximum; inactive = score below 0.9)
# Summary of the method: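 Cells are dosed with test chemicals at eight concentrations and imaged 6 hours later for caspase-3/7 activity using a green fluorogenic detection reagent. Activity is fitted in both directions against DMSO controls.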
# [4] = CCTE_Harrill_HTTr_CellCount_MCF7: CCTE's Cell Proliferation Assessment for the High-Throughput Transcriptomics (HTTr) Platform, Harrill Lab (AID 2284012);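 note: count of Hoechst-stained nuclei per well by high-content imaging in MCF-7 cells; cells exposed to compound for six hours; intended direction is loss of nuclei count meaning fewer cells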
# Summary of the method: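 For this full-screen endpoint, MCF-7 cultures received eight compound dilutions for six hours. Well nuclei counts from Hoechst imaging were analyzed relative to DMSO.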
# [5] = target: Thyroid hormone receptor alpha (Rattus norvegicus) + Thyroid hormone receptor beta (Rattus norvegicus) (UniProt P18113+P63059); assay: TOX21_TR_LUC_GH3_Agonist_Followup: Tox21 GH3 Thyroid Hormone Receptor Agonism Luciferase Follow-Up Assay (AID 2283939)
# Summary of the method: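 Agonist-mode confirmatory run: 15 concentrations (5 nM to 92 uM final) on GH3 rat pituitary cells, 24 h at 37C/5% CO2, T3 as positive control. Luminescence read with ONE-Glo after 30 min.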
# [6] = target: THRA (gene 7067) (UniProt P10827); assay: TOX21_TRA_COA_Agonist_Followup_ratio: Tox21 Thyroid Hormone Receptor alpha Agonism through Coactivator Recruitment Follow-Up Assay, Ratio (AID 2283948; active = hit-call score of the fitted dose curve at least 0.9, where 1 is the maximum; inactive = score below 0.9)
# Summary of the method: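 First, compound was incubated with 2.5 nM GST-TRα LBD in 0.10% BSA. Next, 200 nM fluorescein-SRC-2 and 2 nM Tb-anti-GST antibody were added. Finally, the 520:495 nm ratio was normalized to DMSO and T3 controls.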
# [7] = target: THRB (gene 7068) (UniProt P10828); assay: TOX21_TRB_BLA_Agonist_Followup_ratio: Tox21 Thyroid Hormone Receptor beta Agonism Beta-lactamase (BLA) Follow-Up Assay, Ratio (AID 2283954)
# Summary of the method: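 Agonist mode: compounds (11-point, triplicate) incubated 18 h with HEK293T cells carrying GAL4-DBD/human TRβ-LBD and UAS-β-lactamase. Blue/green (460/530 nm) FRET ratio read after 2 h CCF4-AM loading; CellTiter-Glo viability run in the same plates.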
# [8] = target: THRB (gene 7068) (UniProt P10828); assay: TOX21_TRB_COA_Agonist_Followup_ratio: Tox21 Thyroid Hormone Receptor beta Agonism through Coactivator Recruitment Follow-Up Assay, Ratio (AID 2283963; active = hit-call score of the fitted dose curve at least 0.9, where 1 is the maximum; inactive = score below 0.9)
# Summary of the method: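 Signal is the 520/495 nm emission ratio (excitation 340 nm), scaled between DMSO-only wells as 0% and T3 wells as 100%. It reflects fluorescein-labeled SRC-2 peptide recruitment to GST-TRβ ligand-binding domain detected via terbium anti-GST antibody.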
# [9] = target: Retinoic acid receptor RXR-alpha (Homo sapiens) (UniProt P19793); assay: TOX21_TR_RXR_BLA_Agonist_Followup_ratio: Tox21 Thyroid Hormone Receptor beta Retinoid X Receptor alpha (RXRa) Agonism Beta-lactamase (BLA) Follow-Up Assay, Ratio (AID 2283968)
# Summary of the method: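 Agonism is scored as an increase in the 460:530 nm beta-lactamase substrate ratio over DMSO in RXRa-UAS-bla HEK293T cells exposed for 16 h to 11 compound concentrations.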
# [10] = TOX21_TR_RXR_BLA_Agonist_Followup_viability: Viability Assessment in the Tox21 Thyroid Hormone Receptor beta Retinoid X Receptor alpha (RXRa) Agonism Beta-lactamase (BLA) Follow-Up Assay (AID 2283970)
# Summary of the method: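 Luminescent ATP read (CellTiter-Glo) after 16h exposure of RXRa-UAS-bla HEK293T cells at 37C/5% CO2. Activity normalized to DMSO; signal loss scored as reduced viability.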
# [11] = target: Nucleoli Translocation, AR (gene 367) (UniProt P10275); assay: UPITT_HCI_U2OS_AR_TIF2_Nucleoli_Antagonist: University of Pittsburgh U2OS Androgen Receptor-Transcriptional Intermediary Factor 2 (AR-TIF2) Antagonism High Content Imaging Assay for Nucleoli Translocation (AID 2283997)
# Summary of the method: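 Antagonism is read as loss of nucleolar AR-RFP signal relative to DHT, imaged in U2OS cells also carrying GFP-TIF2. Compounds screened at 20 uM final, 0.2% DMSO; primary actives retested in triplicate.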
# [12] = target: Ratio of Nucleoli Translocation and Cytoplasm, AR (gene 367) (UniProt P10275); assay: UPITT_HCI_U2OS_AR_TIF2_Nucleoli_Cytoplasm_Ratio_Antagonist: University of Pittsburgh U2OS Androgen Receptor-Transcriptional Intermediary Factor 2 (AR-TIF2) Antagonism High Content Imaging Assay for Ratio of Nucleoli Translocation and Cytoplasm (AID 2283999);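 note: antagonists lower the DHT-driven ratio of nucleolar to cytoplasmic red signal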
# Summary of the method: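 This antagonist-mode endpoint tracks AR-RFP localisation, the nucleolus-to-cytoplasm intensity ratio, in TIF2-GFP-coexpressing U2OS cells. DMSO stays at or below 0.5%; testing spans 20 uM single-dose and 0.195–50 uM series, with DHT setting the activity baseline.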
# [13] = target: Ratio of Nucleoli Translocation and Cytoplasm, AR (gene 367) (UniProt P10275); assay: UPITT_HCI_U2OS_AR_TIF2_Nucleoli_Cytoplasm_Ratio_Agonist: University of Pittsburgh U2OS Androgen Receptor-Transcriptional Intermediary Factor 2 (AR-TIF2) Agonism High Content Imaging Assay for Ratio of Nucleoli Translocation and Cytoplasm (AID 2284000);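 note: hits raise the red nucleolar to cytoplasm ratio above vehicle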
# Summary of the method: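 Compounds tested at 20 uM final in primary screen (0.2% DMSO) and 0.195-50 uM final in dose-response (0.5% DMSO). Imaging of human U2OS cells bearing RFP-AR and GFP-TIF2; endpoint is nucleoli/cytoplasm red signal ratio, positive direction relative to DMSO.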
# [14] = CCTE_Shafer_MEA_acute_spike_number: CCTE's Neural Acute Assay for Total Number of Spikes, Shafer Lab (AID 2284008; active = hit-call score of the fitted dose curve at least 0.9, where 1 is the maximum; inactive = score below 0.9;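 for AC50: curve fitted for decrease in spike count so AC50 reflects inhibitors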)
# Summary of the method: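 Cortical neurons from rat, matured to DIV 13 or 15 on microelectrode arrays, are recorded at 37 C before and during 40-min exposure to 0.03-40 uM compound. Wells need >/= 10 active electrodes.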
# [15] = CCTE_Shafer_MEA_acute_firing_rate_mean: CCTE's Neural Acute Assay for Mean Firing Rate, Shafer Lab (AID 2284009; active = hit-call score of the fitted dose curve at least 0.9, where 1 is the maximum; inactive = score below 0.9;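 note: analyzed for loss of signal so actives lower firing rate relative to DMSO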)
# Summary of the method: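 Primary rat cortical neurons on 16-electrode MEA wells were exposed on DIV 13 or 15 to compound (0.03-40 uM). Spike counts per recording time, averaged over electrodes, were compared between 40-min baseline and 40-min post-exposure recordings as percent change.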
# [16] = CCTE_Shafer_MEA_acute_burst_number: CCTE's Neural Acute Assay for Single-Electrode Bursts, Shafer Lab (AID 2284013; active = hit-call score of the fitted dose curve at least 0.9, where 1 is the maximum; inactive = score below 0.9)
# Summary of the method: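 Primary rat cortical neurons on 16-electrode MEA wells, DIV 13 or 15, exposed to compound (0.03-40 uM; ≥3 wells); 40-min recordings at 37 C before and after treatment. Burst count expressed as percent change from baseline, DMSO as negative control.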
# [17] = CCTE_Shafer_MEA_acute_burst_duration_mean: CCTE's Neural Acute Assay for Mean Burst Duration, Shafer Lab (AID 2284014; active = hit-call score of the fitted dose curve at least 0.9, where 1 is the maximum; inactive = score below 0.9;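 note: hits are decreases in mean burst duration relative to DMSO controls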)
# Summary of the method: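 Mean burst duration was compared between a 40 min baseline and a 40 min recording in the presence of compound (0.03-40 uM, 37 C), giving percent change per well. Cultures were rat cortical neurons at DIV 13 or 15; wells needed ≥10 active electrodes.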
# [18] = CCTE_Shafer_MEA_acute_per_burst_spike_number_mean: CCTE's Neural Acute Assay for Average Number of Spikes Per Burst, Shafer Lab (AID 2284015; active = hit-call score of the fitted dose curve at least 0.9, where 1 is the maximum; inactive = score below 0.9;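 note: hits are decreases in mean spikes per burst versus baseline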)
# Summary of the method: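 Percent change in mean spikes per single-electrode burst is compared between a 40 min baseline and a 40 min recording with compound (0.03-40 uM). Cultures were rat cortical neurons on MEA plates at DIV 13 or 15, recorded at 37 C, with DMSO as the negative control.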
# [19] = target: Nucleoli Translocation, AR (gene 367) (UniProt P10275); assay: UPITT_HCI_U2OS_AR_TIF2_Nucleoli_Agonist: University of Pittsburgh U2OS Androgen Receptor-Transcriptional Intermediary Factor 2 (AR-TIF2) Agonism High Content Imaging Assay for Nucleoli Translocation (AID 2283998)
# Summary of the method: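 Red-tagged human androgen receptor co-expressed with GFP-tagged TIF2 serves as the binding reporter. Primary testing used 20 uM final (0.2% DMSO); follow-up dose response covered 0.195 to 50 uM final (0.5% DMSO).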
# [20] = TOX21_PR_LUC_Followup_Agonist_viability: Viability Assessment in the Tox21 HEK293 Progesterone Receptor (PR) Agonism Luciferase Follow-Up Assay (AID 2283941);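 note: loss of signal means cytotoxicity so actives lower viability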
# Summary of the method: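 Seeding: HEK293-PR-A-luc, 3,000 cells/well, 5 h at 37C. Treatment: compound in DMSO, 16 h, 37C. Read: CellTiter-Glo ATP luminescence, signal loss taken as lower viability.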
# Chain of Nucleoli Translocation, AR (gene 367) (P10275 whole entry, looked up): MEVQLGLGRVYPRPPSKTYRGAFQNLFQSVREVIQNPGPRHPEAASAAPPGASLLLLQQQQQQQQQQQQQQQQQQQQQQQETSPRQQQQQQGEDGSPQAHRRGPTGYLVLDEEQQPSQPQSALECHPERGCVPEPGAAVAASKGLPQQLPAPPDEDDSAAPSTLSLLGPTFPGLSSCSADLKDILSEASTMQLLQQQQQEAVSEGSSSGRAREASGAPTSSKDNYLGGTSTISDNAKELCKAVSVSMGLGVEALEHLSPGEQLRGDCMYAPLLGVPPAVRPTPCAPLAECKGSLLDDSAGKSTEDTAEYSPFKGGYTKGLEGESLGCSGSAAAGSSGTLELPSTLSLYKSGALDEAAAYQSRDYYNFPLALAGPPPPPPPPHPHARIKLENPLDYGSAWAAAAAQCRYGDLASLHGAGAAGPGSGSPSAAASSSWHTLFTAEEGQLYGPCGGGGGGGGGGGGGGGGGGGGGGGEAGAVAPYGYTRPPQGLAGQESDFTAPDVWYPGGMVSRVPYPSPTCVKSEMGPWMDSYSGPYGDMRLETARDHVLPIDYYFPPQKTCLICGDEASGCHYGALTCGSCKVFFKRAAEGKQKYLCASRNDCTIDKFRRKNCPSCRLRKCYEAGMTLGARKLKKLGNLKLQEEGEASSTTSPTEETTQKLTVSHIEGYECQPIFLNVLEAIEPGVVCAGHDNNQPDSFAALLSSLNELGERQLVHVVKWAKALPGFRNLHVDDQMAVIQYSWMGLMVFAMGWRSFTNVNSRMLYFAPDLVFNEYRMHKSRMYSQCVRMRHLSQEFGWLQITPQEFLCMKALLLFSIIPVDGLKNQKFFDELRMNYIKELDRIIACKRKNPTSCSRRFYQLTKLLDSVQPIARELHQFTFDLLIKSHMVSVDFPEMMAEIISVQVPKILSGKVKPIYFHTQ
# Chain of Ratio of Nucleoli Translocation and Cytoplasm, AR (gene 367) (P10275 whole entry, looked up): as above
# Chain of THRB (gene 7068) (P10828 whole entry, looked up, the tested form may be a part): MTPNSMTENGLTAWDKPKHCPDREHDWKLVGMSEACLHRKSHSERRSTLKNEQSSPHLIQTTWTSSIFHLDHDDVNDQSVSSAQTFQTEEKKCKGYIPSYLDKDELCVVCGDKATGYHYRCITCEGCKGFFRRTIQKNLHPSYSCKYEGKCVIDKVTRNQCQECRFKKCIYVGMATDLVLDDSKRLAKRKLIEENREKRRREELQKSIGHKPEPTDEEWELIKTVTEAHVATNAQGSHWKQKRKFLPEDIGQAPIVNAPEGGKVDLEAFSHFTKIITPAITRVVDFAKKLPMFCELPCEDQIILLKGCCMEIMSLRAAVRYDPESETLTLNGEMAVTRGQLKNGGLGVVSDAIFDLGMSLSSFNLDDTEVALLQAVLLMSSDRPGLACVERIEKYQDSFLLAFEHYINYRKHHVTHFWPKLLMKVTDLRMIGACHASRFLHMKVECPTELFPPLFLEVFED
# Chain of Retinoic acid receptor RXR-alpha (Homo sapiens) (P19793 whole entry, looked up): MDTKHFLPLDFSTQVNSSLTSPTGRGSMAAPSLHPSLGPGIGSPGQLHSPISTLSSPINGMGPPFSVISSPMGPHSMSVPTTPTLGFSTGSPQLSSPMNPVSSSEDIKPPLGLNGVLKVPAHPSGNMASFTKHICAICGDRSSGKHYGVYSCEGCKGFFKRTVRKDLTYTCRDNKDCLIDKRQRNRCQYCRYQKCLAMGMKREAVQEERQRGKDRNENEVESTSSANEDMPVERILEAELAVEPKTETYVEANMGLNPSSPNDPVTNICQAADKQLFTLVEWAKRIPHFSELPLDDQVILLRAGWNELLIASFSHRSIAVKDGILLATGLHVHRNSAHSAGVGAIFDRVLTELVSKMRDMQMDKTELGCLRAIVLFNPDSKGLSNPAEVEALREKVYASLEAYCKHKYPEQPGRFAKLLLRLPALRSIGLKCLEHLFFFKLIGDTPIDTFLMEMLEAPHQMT
# Chain of Thyroid hormone receptor alpha (Rattus norvegicus) + Thyroid hormone receptor beta (Rattus norvegicus) (P63059 whole entry, looked up): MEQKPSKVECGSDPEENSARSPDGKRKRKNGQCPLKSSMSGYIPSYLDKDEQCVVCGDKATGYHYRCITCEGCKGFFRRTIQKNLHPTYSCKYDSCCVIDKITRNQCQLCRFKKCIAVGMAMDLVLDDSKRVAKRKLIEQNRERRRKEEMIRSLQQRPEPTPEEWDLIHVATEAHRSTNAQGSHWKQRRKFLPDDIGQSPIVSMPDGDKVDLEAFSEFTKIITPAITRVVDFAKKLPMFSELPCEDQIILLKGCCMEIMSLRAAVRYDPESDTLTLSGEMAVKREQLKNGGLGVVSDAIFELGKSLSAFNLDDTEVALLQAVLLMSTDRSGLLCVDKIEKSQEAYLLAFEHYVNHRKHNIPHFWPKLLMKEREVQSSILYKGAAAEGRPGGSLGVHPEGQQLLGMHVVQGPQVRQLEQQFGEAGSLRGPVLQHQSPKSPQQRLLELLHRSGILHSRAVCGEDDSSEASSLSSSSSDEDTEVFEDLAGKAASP
# Chain of Thyroid hormone receptor alpha (Rattus norvegicus) + Thyroid hormone receptor beta (Rattus norvegicus) (P18113 whole entry, looked up): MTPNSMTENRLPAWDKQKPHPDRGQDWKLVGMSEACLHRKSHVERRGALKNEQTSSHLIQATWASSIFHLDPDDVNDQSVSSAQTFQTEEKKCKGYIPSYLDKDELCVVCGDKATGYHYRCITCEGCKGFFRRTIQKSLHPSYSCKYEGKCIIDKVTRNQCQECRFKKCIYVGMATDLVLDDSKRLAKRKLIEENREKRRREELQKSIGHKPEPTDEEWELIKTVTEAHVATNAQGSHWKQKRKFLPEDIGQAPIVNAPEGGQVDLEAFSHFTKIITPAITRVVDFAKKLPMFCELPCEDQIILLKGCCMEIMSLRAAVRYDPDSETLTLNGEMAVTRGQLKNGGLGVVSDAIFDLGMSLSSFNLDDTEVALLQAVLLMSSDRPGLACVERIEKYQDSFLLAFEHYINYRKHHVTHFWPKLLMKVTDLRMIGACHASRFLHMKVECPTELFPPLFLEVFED
# Chain of THRA (gene 7067) (P10827 whole entry, looked up, the tested form may be a part): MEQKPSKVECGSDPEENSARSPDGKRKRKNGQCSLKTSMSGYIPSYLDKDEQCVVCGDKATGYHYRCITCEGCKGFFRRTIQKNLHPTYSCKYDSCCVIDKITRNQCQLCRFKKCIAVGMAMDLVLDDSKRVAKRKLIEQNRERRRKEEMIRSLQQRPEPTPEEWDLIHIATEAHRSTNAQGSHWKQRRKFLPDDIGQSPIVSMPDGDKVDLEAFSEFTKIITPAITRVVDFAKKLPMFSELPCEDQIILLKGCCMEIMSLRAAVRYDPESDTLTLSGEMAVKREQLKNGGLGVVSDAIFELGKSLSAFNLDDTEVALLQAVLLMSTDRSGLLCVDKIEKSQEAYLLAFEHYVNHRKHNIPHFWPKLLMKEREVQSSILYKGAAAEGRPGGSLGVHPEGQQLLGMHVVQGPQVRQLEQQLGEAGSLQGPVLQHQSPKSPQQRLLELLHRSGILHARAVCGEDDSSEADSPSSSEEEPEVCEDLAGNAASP
compound,measurement,setting,value
CCN(Cc1cccc(S(=O)(=O)O)c1)c1ccc(C(=C2C=CC(=[N+](CC)Cc3cccc(S(=O)(=O)O)c3)C=C2)c2ccc(O)cc2S(=O)(=O)[O-])cc1,AC50,[1],65 µM (active)
same,outcome,[2],inactive
same,outcome,[3],inactive
same,outcome,[4],inactive
O=S(=O)(O)c1ccc2ccccc2c1,outcome,[5],inactive
same,outcome,[6],inactive
same,outcome,[7],inactive
same,outcome,[8],inactive
same,outcome,[9],inactive
same,outcome,[10],inactive
same,outcome,[2],inactive
same,outcome,[3],inactive
CC(Cc1ccc(O)c(O)c1)C(C)Cc1ccc(O)c(O)c1 (centres undefined),AC50,[1],6.62 µM (active)
same,outcome,[2],inactive
same,outcome,[3],inactive
same,outcome,[4],inactive
O=C(O)C(F)(F)C(F)(F)C(F)(F)C(F)(F)C(F)(F)C(F)(F)C(F)(F)C(F)(F)C(F)(F)C(F)(F)C(F)(F)C(F)(F)C(F)(F)F,AC50,[1],23.7 µM (active)
CNC(=S)NC,outcome,[11],inactive
same,outcome,[12],inactive
same,outcome,[2],inactive
same,outcome,[3],inactive
same,outcome,[4],inactive
CCCCCCC(C)OC(=O)CCCCC(=O)OC(C)CCCCCC (centres undefined),outcome,[11],inactive
same,outcome,[13],inactive
CCCCCCCOC(=O)c1ccccc1C(=O)OCCCCCCC,outcome,[2],inactive
same,outcome,[3],inactive
same,outcome,[4],inactive
CC/C=C\CCOC(C)=O,outcome,[2],inactive
same,outcome,[3],inactive
O=C(O)C(F)(F)C(F)(F)C(F)(F)C(F)(F)C(F)(F)C(F)(F)C(F)(F)C(F)(F)C(F)(F)C(F)(F)C(F)(F)C(F)(F)F,AC50,[1],39 µM (active)
CCCCCC=O,outcome,[2],inactive
same,outcome,[3],inactive
O=C(Cl)C(F)(F)C(F)(F)C(F)(F)C(F)(F)C(F)(F)C(F)(F)C(F)(F)C(F)(F)F,AC50,[1],165 µM (active)
O=C(O)C=C(C(F)(F)F)C(F)(F)F,AC50,[1],20.2 µM (active)
OC[C@@H](O)[C@@H](O)[C@H](O)[C@@H](O)CO,outcome,[2],inactive
same,outcome,[3],inactive
same,outcome,[4],inactive
O=C(O)C(F)(F)C(F)(F)C(F)(F)C(F)(F)C(F)(F)C(F)(F)C(F)(F)C(F)(F)C(F)(F)C(F)F,AC50,[1],88.7 µM (active)
CCCCC(CC)COP(=O)(O)OCC(CC)CCCC (centres undefined),AC50,[14],0.00652 µM (active)
same,AC50,[15],0.00651 µM (active)
same,AC50,[16],0.003 µM (active)
same,outcome,[17],inactive
same,outcome,[18],inactive
C=CC(=O)OCC(F)(F)C(F)(F)C(F)(F)C(F)(F)COC(=O)C=C,AC50,[1],5.82 µM (active)
CCCCCCOC(=O)c1ccccc1O,outcome,[11],inactive
same,outcome,[19],inactive
same,outcome,[12],inactive
same,outcome,[13],inactive
same,outcome,[14],inactive
same,outcome,[15],inactive
same,outcome,[16],inactive
same,outcome,[17],inactive
same,outcome,[18],inactive
C#C[C@]1(O)CC[C@H]2[C@@H]3CCc4cc(OC)ccc4[C@H]3CC[C@@]21C,outcome,[20],inactive
same,outcome,[2],inactive
same,outcome,[3],inactive
same,outcome,[4],inactive
Nc1ccc(S(=O)(=O)Nc2nccs2)cc1,outcome,[10],inactive
same,outcome,[2],inactive
same,outcome,[3],inactive
same,outcome,[4],inactive
C1COCCN1,outcome,[2],inactive
same,outcome,[3],inactive
CN(C)Cc1ccccc1O,outcome,[11],inactive
same,outcome,[19],inactive
same,outcome,[12],inactive
same,outcome,[13],inactive
O=C(O)C(F)(F)C(F)(F)C(F)(F)C(F)(F)C(F)(F)C(F)(F)C(F)(F)C(F)(F)Cl,outcome,[1],inactive
CC(CCl)OP(=O)(OC(C)CCl)OC(C)CCl (centres undefined),outcome,[2],inactive
same,outcome,[3],inactive
same,outcome,[4],inactive
[Co],outcome,[11],inactive
same,outcome,[19],inactive
same,outcome,[13],inactive

# Reference: PubChem BioAssay (EPA / NIEHS)
